G9a inh – inhibitors of human histone lysine methyltransferase G9a; Q96KQ7; G9a H3K9 monomethylation, AlphaScreen, 2 h; Potency, µM (top dose mostly 102 µM), inactives show at the top dose activity, negative = inhibition, usual class: inhibitors; actives 8.8% (n = 350,000); also: potency is read from the fitted curve at half-maximal effect; nearly all actives have a fitted effect of over 75% in size
Target sequence (Q96KQ7 913-1193 limits assumed): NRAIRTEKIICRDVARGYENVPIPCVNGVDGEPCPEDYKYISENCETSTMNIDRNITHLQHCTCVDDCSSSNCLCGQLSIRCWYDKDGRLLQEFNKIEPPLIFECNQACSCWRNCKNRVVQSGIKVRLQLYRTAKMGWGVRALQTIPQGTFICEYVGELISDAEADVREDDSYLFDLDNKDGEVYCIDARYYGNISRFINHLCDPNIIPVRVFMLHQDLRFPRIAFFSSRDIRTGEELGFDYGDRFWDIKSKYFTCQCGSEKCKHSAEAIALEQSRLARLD
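Quantitative HTS format: methyltransferase activity on a biotin-tagged H3K9 peptide is measured by AlphaScreen, using a rabbit anti-monomethyl-H3K9 antibody with streptavidin donor and anti-IgG acceptor beads. Final levels are 20 nM enzyme, 500 nM peptide, 20 uM SAM; 2 h RT.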
CCT chaperon mod – cytosolic chaperonin activity modulation. actives 0.3% (n = 360,000). purified chaperonin ATPase assay, HTRF ADP detection, 30 min. AID 651819. activity change, % (concentration not given with the values), hits read low; in the data active = activity change below about -30%
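Nucleotide hydrolysis assay: TRiC at 20–40 nM final (set by batch activity) with 10 uM ATP, 30 min at 37 °C, in presence of 76 uM compound. Detection by competitive ADP HTRF, 30 min ambient.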
PLK1 PBD inh – blocks phosphopeptide binding to human PLK1 polo-box domain; Plk1 PBD binding of FITC phosphopeptide, fluorescence polarization; Potency, µM, inactives show max response, negative = inhibition, most hits filed as inhibitors; actives 2.8% (n = 360,000); AID 720504; also: potency is read from the fitted curve at half-maximal effect; series mostly up to about 57 µM; nearly all actives have a fitted effect of over 65% in size
MmCpn inh – inhibitors of Methanococcus maripaludis chaperonin TRiC (MmCpn); purified Mm-Cpn ATPase, ADP Transcreener TR-FRET; Potency, µM (series often up to 76.9 µM), for the others: at the highest dose activity, negative = inhibition, actives largely listed as inhibitors; actives 0.031% (n = 330,000); also: potency is read from the fitted curve at half-maximal effect; nearly all actives have a fitted effect of over 80% in size
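Quantitative HTS used 25 nM Mm-CPN and 10 uM ATP in magnesium/KCl Tris buffer, pH 7.4, with 1 mM DTT. Hydrolysis ran 30 min at 37°C; ADP was read by HTRF.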
VDR inh – vitamin D3 receptor (human) inhibition. actives 0.93% (n = 400,000). VDR-SRC2-3 peptide fluorescence polarization, 2 h. Potency, µM, for the others: max response, negative = inhibition, usual class: inhibitors. P11473. AID 504847; also: potency is read from the fitted curve at half-maximal effect
Target sequence (P11473 whole entry, looked up): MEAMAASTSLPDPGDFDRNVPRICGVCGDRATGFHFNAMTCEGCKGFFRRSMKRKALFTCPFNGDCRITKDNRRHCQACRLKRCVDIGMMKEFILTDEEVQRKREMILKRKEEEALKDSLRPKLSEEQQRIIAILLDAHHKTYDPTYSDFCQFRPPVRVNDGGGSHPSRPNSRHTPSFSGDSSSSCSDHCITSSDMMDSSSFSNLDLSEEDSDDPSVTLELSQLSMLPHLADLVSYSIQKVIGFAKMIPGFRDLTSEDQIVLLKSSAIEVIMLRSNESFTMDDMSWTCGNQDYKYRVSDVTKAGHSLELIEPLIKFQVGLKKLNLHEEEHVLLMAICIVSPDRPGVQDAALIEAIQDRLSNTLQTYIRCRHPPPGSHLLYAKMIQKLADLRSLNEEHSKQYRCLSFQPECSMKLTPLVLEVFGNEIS
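Two reagent solutions held at 4 deg C in the dark were dispensed, compounds pinned at 23 nl, and the mixture incubated 2 h at room temperature. Read-out: fluorescence polarization of VDR–SRC2-3 peptide binding.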
Sfp PPTase inh – Sfp phosphopantetheinyl transferase inhibition | Biochemical Sfp PPTase activity, qHTS | Potency, µM, without a hit: largest response in the series, negative = inhibition, usual class: inhibitors | actives 3.5% (n = 310,000);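 also: the enzyme is Sfp with the accession as filed and its product quenches rhodamine fluorescence; potency is read from the fitted curve at half-maximal effect; 0% = enzyme reaction without inhibitor and -100% = no enzyme wells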
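With Hepes-Na pH 7.6 buffer containing 10 mM MgCl2, Sfp (15 nM) modified BHQ-2-YbbR (12.5 uM) using rhodamine-CoA (5 uM). Two reads 30 minutes apart at 525/598 nm yielded each well's rate.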
Numbers without * were called inactive; ? = inconclusive; . = not tested or not shown; ! = not confirmed by another sample; [ ] = dose if it differs, or a comment. Hits are enriched below; roughly 10% of the tested compounds scored in any of these assays. Unless noted, calls follow the shape of the dose curve; as a rule, active = well fitted curve in the direction sought with a large enough effect; inconclusive = small, poorly fitted or top-dose-only effect, or another doubt; inactive = no such curve, though single readings can be large; an effect the other way counts as inactive or inconclusive. Unless noted, % is scaled to controls: 0 for no effect and ±100 for the full control effect.

SMILES	G9a inh	CCT chaperon mod	PLK1 PBD inh	MmCpn inh	VDR inh	Sfp PPTase inh
Cc1c(Cl)cccc1NC(=O)CSc1ncccc1C(=O)Oc1ccccc1Cl	-4%[59 µM]	.	.	.	5%	.
COc1cc(-c2nc(-c3cccc(Cl)c3)c(-c3ccccc3)[nH]2)cc(OC)c1OC	3%[59 µM]	.	.	.	-5%	.
C=CCOC(=O)c1cc(-c2ccc(/C=C3\C(=O)NC(=O)C(C#N)=C3C)o2)ccc1Cl	8.9µM*	-1	6µM*	1%	25µM*	50µM*
CN(C)CCN(C(=O)c1ccc(N2C(=O)CCC2=O)cc1)c1nc2cc3c(cc2s1)OCCO3	32µM*	.	.	5%	.	-13%
COC(CNC(=O)C1CCN(S(=O)(=O)c2ccc3nc4c(c(C(=O)O)c3c2)CC(C)CC4)CC1)OC (configuration not stated)	32µM*	-2	-26%	-3%	1%	17%
Cc1ccc(N(CCC(=O)O)S(=O)(=O)c2ccccc2)cc1	10%[59 µM]	-2	-17%	1%	-9%	22%
O=C(O)c1ccc(Cl)c2c1C1C=CCC1C(c1ccccn1)N2 (configuration not stated)	2µM*	.	.	-11%	.	3.5µM*
Cc1ccc2nc(N3C(=O)C(O)=C(C(=O)c4ccc(C)o4)C3c3cccc(O)c3)sc2c1 (configuration not stated)	32µM*	-2	?	-6%	?	-24%
CC1CC(C)(C)NC(=S)O1 (configuration not stated)	79µM*!	0	?	-1%	11%	-7%
CC(=O)N1CCc2cc(C(=O)CN3CCN(c4cccc(Cl)c4)CC3)ccc21	22µM*	0	-11%	-1%	-12%	-26%
Cc1ccc2oc(C(=O)N(Cc3ccc(N(C)C)cc3)CC3CCCO3)c(C)c2c1 (configuration not stated)	28µM*	0	-5%	0%	-8%	-10%
CN(CC(=O)NCc1ccccc1)Cc1cccc(F)c1	45µM*	-11	3%	-2%	?	?
CCn1c2ccccc2c2nnc(N3CCN(c4cccc(C)c4C)CC3)nc21	-14%[59 µM]	.	.	.	0%	.
Cc1ccccc1N1Cc2ccccc2C1	7.9µM*	1	-5%	-2%	-21%	-5%
COc1ccc(Cc2ccccc2C(=O)O)cc1	.	1	-9%	.	10%	.
CSc1ncc(C(=O)Nc2cc(C)cc(C)c2)c(-c2ccccc2)n1	8%[59 µM]	.	.	.	7%	.
Cc1cccc(OCC(=O)O/N=C(\N)Cc2ccc([N+](=O)[O-])cc2)c1	35µM*	1	-13%	-2%	0%	-6%
CCCCOc1ccc(-c2nonc2NC(=O)c2ccco2)cc1	2%[59 µM]	.	.	.	6%	.
COc1ccccc1NS(=O)(=O)c1cc(NC(=O)Nc2cccc(C)c2)ccc1N1CCCCC1	25µM*	-4	?	4%	?	-15%
O=C(CCn1nnc2ccccc21)Nc1nnc(Cc2ccccc2)s1	?	-1	-29%	-2%	-26%	50µM*
CCc1ccccc1NC(=S)N(Cc1ccc(OC)cc1)CC1CCC(C(=O)O)CC1 (configuration not stated)	-2%	-1	-19%	4%	16%	1%
C=CCn1c(-c2cc(-c3ccc(C)cc3)nc3ccccc23)n[nH]c1=S	14µM*	-9	-18%	-3%	7%	2%
O=C(CCN1C(=O)/C(=C/c2ccc(Cl)cc2)SC1=S)NC1C=CS(=O)(=O)C1 (configuration not stated)	27%[59 µM]	1	-20%	4%	-3%	-3%
Cc1cc(-c2n[nH]c(=S)n2-c2ccccc2)nn1C	8.9µM*	1	4%	0%	-6%	79µM*
Cc1ccc2sc(N(CCCN(C)C)C(=O)c3ccc(S(=O)(=O)N(C)C4CCCCC4)cc3)nc2c1C	32µM*	0	-1%	0%	-6%	.
SMILES	G9a inh	CCT chaperon mod	PLK1 PBD inh	MmCpn inh	VDR inh	Sfp PPTase inh
COc1cccc(C(c2nnnn2Cc2ccccc2)N2CCN(C3CCCC3)CC2)c1OC (configuration not stated)	-49%[59 µM]	-3	-7%	-2%	-10%	3%
CCCC1=Nc2cc(C(=O)NC3CCCC3)ccc2Sc2ccc(C)cc21	-4%[59 µM]	.	.	.	-3%	.
Cc1ccc(OCC(O)CN2CCOCC2)c(C)c1 (configuration not stated)	89µM*	-1	-7%	4%	5%	6%
COc1ccc(CNC(=O)CN2C(=O)NC(c3ccccc3)(c3ccccc3)C2=O)cc1OC	.	-1	-11%	.	-3%	.
Cc1cc(O)c(N=Cc2cc3c(cc2[N+](=O)[O-])OCO3)cc1C	.	-1	-6%	.	-6%	.
CCC(=O)Nc1cccc(C(=O)/C=C/c2ccccc2)c1	43%[12.7 µM]	-1	-21%	0%	50µM*	?
Cc1cc(C)c2c(=O)n(CC(=O)Nc3ccc(Br)c(C)c3)sc2n1	0.32µM*	-2	3µM*	0%	?	3.2µM*
O=c1c2ccccc2cnn1Cc1n[nH]c(=S)n1-c1ccccc1Cl	4.5µM*	-2	-9%	-1%	-1%	-25%
CCOP(=O)(OCC)C(O)c1cc(OC)c(OC)c(OC)c1 (configuration not stated)	9%	-2	-16%	0%	-12%	10%
Cc1cc2cc(C(c3nnnn3C3CCCC3)N(Cc3cccnc3)Cc3ccco3)c(=O)[nH]c2cc1C (configuration not stated)	?	0	-1%	-15%	7%	56µM*
O=C(CS(=O)CC(=O)N(CC(=O)NC1CCCC1)c1ccc2c(c1)OCCO2)Nc1ccc(F)cc1 (configuration not stated)	.	-4	-4%	-1%	-2%	-9%
Cc1cc(C)n(C(C[N+](=O)[O-])c2ccc(Cl)cc2)n1 (configuration not stated)	?	1	17µM*	3%	?	-12%
COc1ccc(OC)c(-n2c(-c3cc(-c4ccc(F)cc4)n[nH]3)n[nH]c2=S)c1	3.2µM*	-1	-13%	-1%	-7%	?
CCC(Sc1nnc2c3ccccc3n(CC)c2n1)C(=O)Nc1ccc(NC(C)=O)cc1 (configuration not stated)	-46%[59 µM]	.	.	.	4%	.
O=C(Nc1nnc(SCC(=O)N2CCCCC2)s1)c1cccs1	8.9µM*	1	?	-1%	6%	-15%
COc1ccc(CCn2c(C)cc(C(=O)CSc3nnc(N)s3)c2C)cc1	-5%[59 µM]	3	0%	-4%	-7%	10%
Cc1ccc(-c2nc3ncccn3c2Nc2ccccc2C)o1	?	2	-17%	-1%	-8%	40µM*
CCC1N=C(SC)NC(C)=C1C(=O)c1ccccc1 (configuration not stated)	4µM*	-1	-14%	3%	-16%	2%

Assay outcomes deposited in PubChem by National Center for Advancing Translational Sciences (NCATS).
